± gives the standard deviation of the averaged measurements. In all, about 33,000 sequences were measured (“E-score (rank enrichment, -0.5 to 0.5)”: median about -0.0028, highest 2% from about 0.23 on). Many of the other results were omitted from the sample, so the highest values are more common in it than they were.
test system: 2Sb-muMax20 (muMax20 with two 1,3-bis(methyl)benzene Cys staples, A13C/A17C and Q88C/A92C, C-terminal Lys); assay: PBM 8-mer E-score (E-score (rank enrichment, -0.5 to 0.5)); higher = stronger preferential binding
Protocol: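 Protein binding microarray (universal PBM chip covering all 10-mers in fixed probe flanks) with chemically synthesized human Max(13-93) bHLH-LZ analogs (not full-length Max) bearing noncanonical residues (hArg, Tha, Aib, Nle at 65) and aromatic Cys staples. Read-out per 8-mer (and its reverse complement): E-score (rank-based enrichment, -0.5 to 0.5) and Z-score of median probe intensity.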

In order of rising “PBM 8-mer E-score” value:
1. CCGATCGG  -0.289 ± 0.039
2. CTGGACAC  -0.2589 ± 0.0024
3. CCCGAGAG  -0.255 ± 0.041
4. AGGGCGGA  -0.228 ± 0.016
5. ATCAGCCG  -0.223 ± 0.0056
6. AGCGACCG  -0.22 ± 0.0069
7. GTCGCGGA  -0.206 ± 0.07
8. CGGCGGGA  -0.205 ± 0.01
9. ATCACCCG  -0.202 ± 0.044
10. ACCAGGGT  -0.196 ± 0.08
11. CCAGATCG  -0.185 ± 0.061
12. GAAAGCTC  -0.175 ± 0.051
13. CTGGCGCA  -0.166 ± 0.074
14. AGGGCGGC  -0.161 ± 0.057
15. CTCAGGTA  -0.158 ± 0.024
16. AGCACGTC  -0.156 ± 0.042
17. CTAAGGGC  -0.156 ± 0.055
18. ACCGGGTA  -0.1338 ± 0.00064
19. CGGTACCC  -0.133 ± 0.015
20. CGGCTAAC  -0.13 ± 0.011
21. ACTTGGGA  -0.129 ± 0.03
22. CGTATCTA  -0.126 ± 0.083
23. ACTACTGA  -0.123 ± 0.021
24. CGGGGGAA  -0.121 ± 0.028
25. CACACCCG  -0.111 ± 0.0078
26. AGAGTGAC  -0.11 ± 0.0053
27. CGGTATTA  -0.1001 ± 0.00022
28. GATTGCCC  -0.0998 ± 0.019
29. ACCACCCG  -0.0962 ± 0.022
30. AGTGTGGC  -0.0951 ± 0.025
31. AACCGATA  -0.0929 ± 0.094
32. ACCACGCA  -0.0882 ± 0.019
33. CCTACCCG  -0.0857 ± 0.0032
34. GCCACCCA  -0.0786 ± 0.049
35. CCTACACG  -0.0783 ± 0.048
36. CGTGGAAC  -0.0767 ± 0.0022
37. CAAGAGTC  -0.073 ± 0.074
38. ACCACGTA  -0.0697 ± 0.045
39. ATCAGCCA  -0.0692 ± 0.065
40. ATCACCGA  -0.0646 ± 0.084
41. CATGAGCG  -0.0614 ± 0.0046
42. ACCGAGAG  -0.0606 ± 0.0036
43. TCCGTCCA  -0.0552 ± 0.013
44. AGACTAGG  -0.0528 ± 0.031
45. ATCGGTGG  -0.0489 ± 0.0043
46. CATCTTGA  -0.0488 ± 0.041
47. CTAAAGTA  -0.0474 ± 0.011
48. CATTACCC  -0.0464 ± 0.014
49. CAAGCATC  -0.0457 ± 0.013
50. CCTAGAGC  -0.0448 ± 0.0096
51. ATCGGGAG  -0.0438 ± 0.039
52. GACGAGGA  -0.0396 ± 0.053
53. GCTACATA  -0.0387 ± 0.017
54. GTAAGGGA  -0.0384 ± 0.016
55. ATCACGCA  -0.037 ± 0.094
56. TGGGTACA  -0.0341 ± 0.055
57. CACTCCGG  -0.0338 ± 0.0072
58. ATGGCCAC  -0.0293 ± 0.011
59. ATCTAGTA  -0.0228 ± 0.022
60. ACCACGTC  -0.01627 ± 2.1e-05
61. CATGTCGA  -0.00545 ± 0.041
62. AAGCTAGG  -0.00121 ± 0.038
63. ATGACTGC  0.00213 ± 0.035
64. AGGCGGGC  0.00216 ± 0.077
65. CAATACAG  0.00554 ± 0.011
66. ACCTATAA  0.00571 ± 0.046
67. ACTAAGGC  0.00844 ± 0.07
68. CGAATTAA  0.00973 ± 0.029
69. CGCCTCAA  0.0117 ± 0.0089
70. GCCACCCC  0.0125 ± 0.1
71. ATCACCCA  0.0137 ± 0.037
72. CAATACAC  0.0179 ± 0.049
73. ACTTACTC  0.0212 ± 0.036
74. ACTACACG  0.0218 ± 0.034
75. GGTATCTA  0.0221 ± 0.013
76. CCTTACTA  0.0233 ± 0.037
77. ACATCCTC  0.028 ± 0.067
78. GCGCATAC  0.0299 ± 0.0056
79. TCCACCCA  0.0351 ± 0.068
80. AACTTGGA  0.0353 ± 0.027
81. GACCCACA  0.0373 ± 0.043
82. GCTTCTCC  0.0389 ± 0.0059
83. AGTCGAAG  0.0391 ± 0.095
84. ACATCATC  0.0415 ± 0.031
85. ACATATCG  0.0421 ± 0.053
86. CTAACAAG  0.0426 ± 0.045
87. AGTAGCAC  0.0432 ± 0.033
88. AATTTGGA  0.0432 ± 0.015
89. AATCCTGT  0.0436 ± 0.00074
90. AGCGAATC  0.0438 ± 0.019
91. CTAATTAA  0.0454 ± 0.045
92. AAAGCGGA  0.0459 ± 0.0043
93. ACCTATAC  0.0485 ± 0.061
94. ATCACGCC  0.0526 ± 0.033
95. CGCGGGGA  0.0556 ± 0.023
96. GGCGGGAA  0.0557 ± 0.014
97. ATCACGTC  0.0586 ± 0.042
98. ATTTAGCG  0.0611 ± 0.079
99. TAGCTACA  0.0611 ± 0.017
100. GGTATAGA  0.0611 ± 0.0045
101. ATACACAG  0.0629 ± 0.073
102. GAAGGTAA  0.0664 ± 0.084
103. ATTGATCA  0.0679 ± 0.039
104. AAGGCCCC  0.068 ± 0.039
105. ATGGCGCG  0.0718 ± 0.02
106. CGCCCCGC  0.072 ± 0.059
107. ACCTTGCA  0.0732 ± 0.0055
108. CCATATCA  0.076 ± 0.055
109. ACTTGGGC  0.0763 ± 0.039
110. CCTCCACC  0.0772 ± 0.089
111. TAGAACGA  0.0786 ± 0.036
112. AATTTCGT  0.0796 ± 0.033
113. AAAAGCCA  0.0803 ± 0.036
114. AGGCGGGA  0.08088 ± 0.00027
115. AATTTGGT  0.0829 ± 0.018
116. ATAATAGA  0.087 ± 0.027
117. ATACACAC  0.0901 ± 0.038
118. ACACCTCA  0.0903 ± 0.038
119. AAGTATGT  0.0914 ± 0.0063
120. AAGGGAGG  0.0917 ± 0.039
121. AAATACAA  0.0975 ± 0.074
122. ATTTGGGC  0.102 ± 0.069
123. GTTGAAAA  0.103 ± 0.084
124. CTCTAGTA  0.103 ± 0.0078
125. AGAACACG  0.104 ± 0.028
126. ATTGTTTG  0.106 ± 0.05
127. AGTATATC  0.106 ± 0.013
128. CAGTAGGG  0.111 ± 0.065
129. GGGCGGAA  0.111 ± 0.07
130. ATGGCCAG  0.113 ± 0.0052
131. CCATACAA  0.115 ± 0.024
132. GGTTGTTA  0.116 ± 0.038
133. GGTATTTA  0.118 ± 0.052
134. GCATACAA  0.119 ± 0.0048
135. CTAATAGA  0.12 ± 0.054
136. CCTTACTC  0.123 ± 0.032
137. ATATGGCG  0.123 ± 0.007
138. ACTACATG  0.123 ± 0.031
139. CCATCGCG  0.124 ± 0.044
140. ACATACAC  0.127 ± 0.016
141. AGCACGTA  0.128 ± 0.038
142. ACATATAG  0.131 ± 0.031
143. ATGAATTC  0.133 ± 0.015
144. CGCTCGAG  0.136 ± 0.036
145. GAACATGC  0.136 ± 0.0025
146. ATATCCAT  0.137 ± 0.14
147. ACATATAC  0.137 ± 0.0056
148. AAATATAC  0.138 ± 0.019
149. CTAATTAC  0.139 ± 0.051
150. ATTGCTAG  0.141 ± 0.019
151. ATAATTAA  0.141 ± 0.023
152. AAATACAC  0.145 ± 0.033
153. CTATCATA  0.149 ± 0.03
154. CATGTTCA  0.151 ± 0.025
155. CAAATATA  0.151 ± 0.0063
156. GATATATA  0.152 ± 0.015
157. AGTATATG  0.153 ± 0.051
158. CCATCATA  0.155 ± 0.017
159. ATCACGTA  0.163 ± 0.032
160. TATCTTGA  0.163 ± 0.012
161. ACCACCCC  0.165 ± 0.0053
162. ATAAAGTA  0.166 ± 0.053
163. GGAATTAA  0.166 ± 0.031
164. CTTGTTTC  0.169 ± 0.026
165. AAAGGCGA  0.17 ± 0.0091
166. ATAACCTC  0.175 ± 0.016
167. CACTTGGG  0.176 ± 0.012
168. TATATAAA  0.177 ± 0.052
169. ATATCATG  0.178 ± 0.016
170. AAAATATA  0.178 ± 0.027
171. CGTATATA  0.185 ± 0.0076
172. ACATACAG  0.188 ± 0.014
173. AGTATTTA  0.195 ± 0.012
174. GTAATTAC  0.2036 ± 0.0011
175. ATTTGGGA  0.209 ± 0.0036
176. AAATATAA  0.21 ± 0.022
177. AATTACCA  0.217 ± 0.039
178. CCCACGCG  0.221 ± 0.031
179. ATCAGCCC  0.231 ± 0.03
180. ACCTATAT  0.233 ± 0.0084
181. CAATACAA  0.234 ± 0.0058
182. TCATACAA  0.235 ± 0.035
183. GGTATATA  0.235 ± 0.013
184. ATGGCCAT  0.238 ± 0.048
185. TAAATATA  0.238 ± 0.0035
186. ATATCATA  0.239 ± 0.055
187. ATCACGCG  0.239 ± 0.026
188. ACTACATA  0.239 ± 0.06
189. ATGGCGCA  0.239 ± 0.057
190. AAATACAT  0.241 ± 0.058
191. ACATCATA  0.243 ± 0.0089
192. CGTATTTA  0.2434 ± 0.0022
193. ATACACAT  0.244 ± 0.02
194. GATCTTGA  0.246 ± 0.03
195. GTCTAGTA  0.247 ± 0.051
196. ATTGTTTC  0.248 ± 0.046
197. GTAATAGA  0.253 ± 0.0043
198. ACATATAT  0.255 ± 0.024
199. TGAATTAA  0.255 ± 0.0052
200. ACTTACTA  0.258 ± 0.042
201. AGGCGGGG  0.259 ± 0.092
202. GTAAAGTA  0.262 ± 0.032
203. ACTACACA  0.266 ± 0.055
204. ATTTGGGG  0.267 ± 0.0073
205. ACATATCA  0.2689 ± 0.00057
206. ATCACCCC  0.27 ± 0.0061
207. AGGGCGGG  0.272 ± 0.091
208. ACATACAT  0.273 ± 0.025
209. ATAATTAC  0.276 ± 0.0099
210. TTAATTAA  0.281 ± 0.08
211. ACCACGCG  0.283 ± 0.02
212. AATTACCC  0.286 ± 0.012
213. AATTTGGG  0.29 ± 0.015
214. GGGCGGGA  0.3 ± 0.018
215. AACTTGGG  0.304 ± 0.015
216. CCCACCCC  0.307 ± 0.058
217. AAATATAT  0.313 ± 0.02
218. TATATATA  0.326 ± 0.048
219. AGTATCTA  0.329 ± 0.0077
220. AGTATATA  0.334 ± 0.041
221. CCCACCCG  0.335 ± 0.042
222. ACTTGGGG  0.3507 ± 0.0032
223. CCCACCCA  0.387 ± 0.029
224. ATCACGTG  0.4 ± 0.014
225. GGCGGGGA  0.403 ± 0.025
226. AGCACGTG  0.431 ± 0.0076
227. ACCACGTG  0.432 ± 0.025
